Measured values reported in the supplement of paper PMC11865577.
Counter-ions that a name gives are not always drawn.

Test system: SARS-CoV-2 low-rank motif (SARS-low)
Test: normalised indicator fluorescence (fraction of RNA + indicator signal without compound); higher = less displacement of indicator (weaker competition)
Conditions: compound concentration: 5 uM, 30 min
Method in brief: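 In 96-well plates, RNA was combined with a TO-PRO-1 or TO-PRO-3 indicator in 20 mM phosphate pH 7.0 containing 20 mM NaCl and 80 mM KCl. Each compound was added as 0.25 μL of a 1 mM DMSO stock, giving about 5 uM final, and fluorescence was read on an Infinite 200 PRO after 30 min (excitation 485 or 620 nm). Values are the blank-corrected indicator fluorescence (buffer plus indicator subtracted) divided by the signal of RNA plus indicator without compound, averaged over two independent experiments.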

[1] = indicator: TO-PRO-1 0.1 uM, RNA concentration: 0.1 uM
[2] = indicator: TO-PRO-3 0.5 uM, RNA concentration: 0.5 uM

Compound	normalised indicator fluorescence [1]	normalised indicator fluorescence [2]
N#CC(c1ccnc(OCc2ccc(CN3CCOCC3)cc2)n1)c1nc2ccccc2s1 (stereo not given)	1.59	0.556
Cc1c(C)c2c(c(C)c1O)CC[C@@](C)(CCC[C@H](C)CCC[C@H](C)CCCC(C)C)O2 [Vitamin E]	1.07	1.16
COc1nccnc1NS(=O)(=O)c1ccc(NC(=O)/C=C/c2ccc([N+](=O)[O-])s2)cc1 [Necrosulfonamide]	1.16	0.996
CC1(C)C=Cc2c(ccc3c2OC[C@@H](c2ccc(O)cc2O)C3)O1 [Glabridin]	1.12	1.2
Cn1cc(C2=C(c3cn(CCCSC(=N)N)c4ccccc34)C(=O)NC2=O)c2ccccc21 [Ro 31-8220 Mesylate]	–	1.01
CN(C)CCCN1c2ccccc2CCc2ccc(Cl)cc21 [Clomipramine hydrochloride]	1.07	1.13
CC(C)OC(=O)CCC/C=C\C[C@@H]1[C@@H](CC[C@@H](O)CCc2ccccc2)[C@H](O)C[C@@H]1O [Latanoprost]	1.12	1.2
CC1(C)OC(=O)C=C[C@]2(C)[C@H]3CC[C@@]4(C)[C@H](c5ccoc5)OC(=O)[C@H]5O[C@]54[C@]3(C)C(=O)C[C@@H]12 [Obacunone]	1.14	0.991
O=C(COc1ccc(Cl)cc1)NC1CCC(NC(=O)COc2ccc(Cl)cc2)CC1 (stereo not given)	1.05	0.94
CC(C)=CCC[C@](C)(O[C@@H]1O[C@H](CO)[C@@H](O)[C@H](O)[C@H]1O)[C@H]1CC[C@]2(C)[C@@H]1[C@H](O)C[C@@H]1[C@@]3(C)CC[C@H](O)C(C)(C)[C@@H]3[C@@H](O[C@@H]3O[C@H](CO)[C@@H](O)[C@H](O)[C@H]3O[C@@H]3OC[C@@H](O)[C@H](O)[C@H]3O)C[C@]12C [Notoginsenoside R1]	1.23	1.26
O=[N+]([O-])c1ccc(-c2nc(-c3ccc(F)cc3)c(-c3ccncc3)[nH]2)cc1	–	0.939
C[C@@H]1O[C@@H](O[C@@H]2[C@@H](O)[C@H](OCCc3ccc(O)c(O)c3)O[C@H](CO)[C@H]2OC(=O)/C=C/c2ccc(O)c(O)c2)[C@H](O)[C@H](O)[C@H]1O [Verbascoside]	–	1.16
C[C@@H]1O[C@@H](O[C@H]2[C@H](Oc3cc(O)c4c(c3)O[C@H](c3ccc(O)cc3)CC4=O)O[C@H](CO)[C@@H](O)[C@@H]2O)[C@H](O)[C@H](O)[C@H]1O [Naringin]	1.14	1.13
O=c1ncn2nc(Sc3ccc(F)cc3F)ccc2c1-c1c(Cl)cccc1Cl [Neflamapimod]	1.2	1.17
CCOc1cc(C(=O)N2CCC(N3CCN(C)CC3)CC2)ccc1Nc1ncc2c(n1)N(C1CCCC1)c1ccccc1C(=O)N2C	1.2	1.03
Cc1oncc1C(=O)Nc1ccc(C(F)(F)F)cc1 [Leflunomide]	1.07	1.12
COC1=CC(=O)c2ccccc2C1=O [2-Methoxynaphthoquinone]	1.19	1.12
O=c1ccc2ccc(O)cc2o1 [7-Hydroxycoumarin]	1.25	1.16
COC(=O)c1ccc([C@H]2c3[nH]c4ccccc4c3C[C@H](C(=O)OC)N2C(=O)CCl)cc1	1	1.16
C[S+]([O-])c1ccc(-c2nc(-c3ccc(F)cc3)c(-c3ccncc3)[nH]2)cc1 (stereo not given)	1.04	0.92
CCNC(=O)c1noc(-c2cc(C(C)C)c(O)cc2O)c1-c1ccc(CN2CCOCC2)cc1 [Luminespib]	1.01	1.09
NC(=O)c1ccccc1Nc1ccnc(Nc2cccc(O)c2)n1	1.1	1.06
Oc1cc(O)c2c(c1)O[C@H](c1ccc(O)c(O)c1)[C@@H](O)C2 [(+)-Catechin Hydrate]	0.966	1.16
[I-].[K+] [Potassium iodide]	1.21	1.29
NNC(=O)c1ccncc1 [Isoniazid]	1.12	1.13
CC(=O)c1ccc(S(=O)(=O)NC(=O)NC2CCCCC2)cc1 [Acetohexamide]	0.998	1.12
O=c1cc(-c2ccc(O)cc2)oc2cc(O)cc(O)c12 [Apigenin]	1.22	1.27
CCNC(=O)c1[nH]nc(-c2cc(Cl)c(O)cc2O)c1-c1ccc(OC)cc1	1.25	1.22
C[C@@H]1O[C@@H](Oc2c(-c3cc(O)c(O)c(O)c3)oc3cc(O)cc(O)c3c2=O)[C@H](O)[C@H](O)[C@H]1O [Myricetrin]	0.999	1.07
